Results taken from ChEMBL document CHEMBL3988442, “University of Dundee, Small-Polar-MMV Screening Library” (2021).
Out of some 48,000 compounds screened, about 13,000 (27%) showed an effect of 50% or more. The list shows a part of the results.

system: Wolbachia pipientis; test: Anti-Wolbachia Cell-Based Screen; format: functional; design: scale not given: in the data most compounds retested in dose-response had high values; conditions: 5 µM

Row | SMILES | Percent Effect
1 | CNC(=O)[C@@H]1CN(C(=O)COC)C[C@H]1c1ccnc(N2CCCC2)n1 | 103.6%
2 | Cc1ccc(C(C(=O)NC(C)(C)CN2CCCC2)N(C)C)cc1 (configuration not stated) | 96.39%
3 | c1csc(-c2noc(CC3CCCO3)n2)c1 (configuration not stated) | 5.637%
4 | O=C(c1cccc(S(=O)(=O)NCCc2ccccn2)c1)N1CCOCC1 | -3.428%
5 | CC(C)(N)C(=O)N1CCCC(c2cncc(Oc3cccnc3)n2)C1 (configuration not stated) | 102.7%
6 | CCNC(=O)N1CCC(NC(=O)NCCc2ccc(C)cc2C)C1 (configuration not stated) | 5.947%
7 | N#CCCN(Cc1ccco1)C(=O)Cc1ccc(-n2cnnn2)cc1 | -12.81%
8 | COc1cccc(C2(NC(=O)CCNC(C)=O)CC2)c1 | -8.972%
9 | CC(C)C(NC(=O)c1ccccc1F)C(=O)Nc1cnn(C)c1 (configuration not stated) | 10.34%
10 | CC(C)Cc1cc(C(=O)O)nc2[nH]c(=O)[nH]c(=O)c12 | 118.2%
11 | O=C(CNCC1CCCN1c1cccnn1)NCCc1cccs1 (configuration not stated) | 4.052%
12 | CCN1CCOC(CNCc2ccc(OC)c(F)c2)C1 (configuration not stated) | -3.361%
13 | C=C(C)CN1CCC(c2n[nH]c(C3CC3)n2)CC1 | -34.27%
14 | CCOCCCn1c(NC(=O)c2ccnc(C)n2)nc2ccccc21 | 73.67%
15 | O=C(O)C(F)(F)F.O=c1cc(CNS(=O)(=O)C2CC2)nc2n1CCCN(CC1CC1)C2 | 107%
16 | CNc1cccc(C2CCCN(C(C)=O)C2)n1 (configuration not stated) | 2.608%
17 | Cc1cc(C#N)ccc1S(=O)(=O)N1CCN(C)Cc2ccccc21 | 3.182%
18 | CCc1cnc(CNc2ccc(C(=O)N3CCCC(C)C3)cc2C)o1 (configuration not stated) | 0.007999%
19 | CC(=O)Nc1nc(C)c(S(=O)(=O)NCCc2cccnc2)s1 | 82%
20 | O=S1(=O)C[C@@H]2[C@H](C1)N(Cc1cc(F)cc(F)c1)CCN2CCO | 1.937%
21 | CCn1cnnc1C1CCN(C(=O)c2cccc(N(C)C)c2)CC1 | 182%
22 | CCN1CCN(C(=O)c2cc(F)cc3nc(C)c(C)nc23)CC1 | -0.6809%

Row | SMILES | Percent Effect
23 | Cc1ccc(OCCCNC(=O)C2(C)CC(=O)N3C=CC=CC3=N2)cc1 (configuration not stated) | 121.9%
24 | CCc1cnc(N2CC3(CCN(C(=O)c4ccoc4)C3)C2)nc1 | -9.292%
25 | CNc1nc(C(=O)N2C[C@H]3CC[C@@H]2CN(S(C)(=O)=O)C3)cs1 | -0.32%
26 | Cc1cc(N[C@H]2CCCC[C@@H]2O)n2nccc2n1 | -46.39%
27 | COc1cccc(Nc2nc(C3CCNCC3)c3sc(C)c(C)n23)c1.Cl | 130.3%
28 | COc1cccc(-c2nc(CNCCn3cccn3)cs2)c1 | -13.66%
29 | O=S(=O)(c1cc(F)ccc1F)N1CCCC1c1ccncc1 (configuration not stated) | 90.37%
30 | CS(=O)(=O)N1CCN(Cc2c(O)ccc3oc4c(c23)CCCC4)CC1 | -24.14%
31 | CC(Oc1cc(Cl)cc(Cl)c1)C(=O)NCCS(N)(=O)=O (configuration not stated) | 112.6%
32 | COC1CCN(C(=O)Cn2nc(C)cc2C)CC1 | -14.02%
33 | O=C(O)C(F)(F)F.O=C(O)C(F)(F)F.c1csc(CN2CCC3(CCCN3CC3CC3)CC2)n1 | 0.06996%
34 | c1ccc(-c2ncc3c(n2)C2(CCN(c4ncccn4)C2)COC3)cc1 (configuration not stated) | -0.2326%
35 | CCN1CCN(C)C2(CCN(Cc3ccsc3)CC2)C1=O.O=C(O)C(F)(F)F.O=C(O)C(F)(F)F | 94.35%
36 | O=C(N[C@H]1CC[C@H](O)CC1)c1ccc2nc(-c3ccccc3)cn2c1 | -19.25%
37 | O=S1(=O)C[C@@H]2[C@H](C1)N(Cc1cccc(O)c1)CCN2CC1CC1 | -9.844%
38 | Cc1ccsc1C(=O)N1CC(C(=O)NCC2CC2)C2(CCOCC2)C1 (configuration not stated) | 12.17%
39 | N#Cc1c(Cl)nsc1NCCCN1C(=O)COc2ccccc21 | -8.12%
40 | O=C(CN1CCOC(Cn2cccn2)C1)Nc1nccs1 (configuration not stated) | -0.2623%
41 | CN(Cc1ncnn1C)C(=O)c1ccccc1NCc1ccccc1 | -8.23%
42 | CCCOc1cc(Cl)c(CN2CCNC(C(=O)NC3CC3)C2)cc1OC (configuration not stated) | -0.8522%
43 | O=C1NC(c2ccccc2)=N[C@@]12CC[C@@H]1CN(Cc3cccnc3)C[C@@H]12 | 0.6919%
44 | CCc1nc(CNC(=O)c2ccc(C(C)N3CCCCC3)o2)cc(=O)[nH]1 (configuration not stated) | -0.08952%

Row | SMILES | Percent Effect
45 | CCOC[C@@H]1CCC[C@]12CN(S(=O)(=O)c1cn(C)cn1)CCO2 | 118.4%
46 | N#Cc1c(F)cccc1N1CCC(NS(=O)(=O)c2cccs2)CC1 | -19.03%
47 | CC(C#N)CNC(=O)Nc1ccc(-c2cc[nH]n2)cc1 (configuration not stated) | -10.22%
48 | Cc1ncc(CN2CCN(C(=O)C3CCC3)[C@@H]3CS(=O)(=O)C[C@@H]32)cn1 | 112.3%
49 | COc1c(CNCc2cnn(C)c2)c(C(C)C)nn1C | -6.64%
50 | CCCc1nnc(NC(C)c2ccc(F)cc2)o1 (configuration not stated) | -29.12%
51 | CN1CCOC(CNC(=O)Cc2ccccc2F)C1 (configuration not stated) | -10.58%
52 | Cl.NCC1CCC(c2c(C(=O)NCCO)sc3ccccc23)CC1 (configuration not stated) | 105.7%
53 | C[C@@H]1CN(C(=O)CCc2nncn2C)CC[C@@]1(O)C1CCC1 | -5.246%
54 | Cn1c(=O)oc2ccc(NC(=O)N3CCOCC3)cc21 | 0.8661%
55 | CCOc1cc(C)ccc1NC(=O)N(C)Cc1cnn(C)c1 | 5.553%
56 | COc1ccccc1OCCCN(C)c1cc(C)nc(N)n1 | -7.239%
57 | Cc1ccc(S(C)(=O)=O)cc1C(=O)NS(=O)(=O)c1ccc(Cl)cc1 | -5.911%
58 | CNC(=O)c1cccc(CN2CCC(N(C)Cc3nnc(C)o3)C2)c1 (configuration not stated) | 0.9226%
59 | Cn1cc2c(n1)C(CNCC1CCOCC1)OCC2.O=C(O)C(F)(F)F.O=C(O)C(F)(F)F (configuration not stated) | 10.93%
60 | O=C(c1ccncc1)N1CCCC(c2cc(C(F)F)n3ncnc3n2)C1 (configuration not stated) | 88.08%
61 | COCc1nccc(C2CCCN(Cc3ccccc3C#N)C2)n1 (configuration not stated) | -3.966%
62 | CC(C)C(=O)N1CCCC(c2cncc(Oc3cccnc3)n2)C1 (configuration not stated) | 130.5%
63 | COc1ccc(-n2nc(C3CC3)nc2CCn2cnnn2)cc1 | -7.711%
64 | COc1ccc(CNC(=O)N2CCOCC2C2CC2)cc1C (configuration not stated) | 12.32%
65 | CCc1nnc(CN2CCCC2Cn2cc(C)cn2)o1 (configuration not stated) | 107.1%
66 | CC(=O)N1CCC(C(=O)NCc2cc[nH]n2)(c2ccccc2)CC1 | 107.6%

Row | SMILES | Percent Effect
67 | Cc1n[nH]c(C)c1-c1cc(-c2ccc[nH]2)nc(N)c1C#N | 119.5%
68 | CC(=O)NC[C@@H]1C=C(C)[C@H](CC(=O)NCc2cccnc2)C[C@H]1C(C)C | -8.421%
69 | CCn1cc(N)c(C(=O)NCc2cnn(C)c2)n1 | -9.614%
70 | Cc1ccc(C(=O)NC2CC2)c(-n2cnnn2)c1C | 120.6%
71 | CCCOCCN1CCc2[nH]c(-c3ccccc3)nc2C1 | -7.69%
72 | Cc1ccc(C)c(OCCNC(=O)C2CCOC2)c1 (configuration not stated) | -7.675%
73 | O=C(NCCc1cscn1)c1coc(CN2CCOCC2)c1 | -2.273%
74 | O=c1nc(SCc2ccncc2)c2c(n1CCO)CCC2 | 3.515%
75 | O=C(C1CC1)N1CCCC(c2nc(O)cc(-c3ccncc3)n2)C1 (configuration not stated) | 87.21%
76 | CS(=O)(=O)N1CCCC12CCCN(S(=O)(=O)c1ccc(F)c(F)c1)C2 (configuration not stated) | 90.35%
77 | O=C(NC[C@H]1OC[C@@H]2CCN(Cc3ccco3)C[C@@H]21)c1ccsc1.O=C(O)C(F)(F)F | 14.6%
78 | Cc1ccc(CN2C(=O)CC[C@]23CC[C@@H](NC2CCOC2)CC3)cc1.O=C(O)C(F)(F)F (some centres not stated) | -29.75%
79 | CCC1CCCCN1C(=O)Cn1nc(-c2ccc(C)s2)cc(N)c1=O (configuration not stated) | 132.6%
80 | CN(Cc1ccccc1)c1ccc(C(F)(F)F)cn1 | 3.007%
81 | CCOC1CC2(CCN(c3cnccn3)CC2)c2ccccc21 (configuration not stated) | 15.96%
82 | CC(C)(C)OC(=O)NCC1CCN(C(=O)c2ccccc2O)C1 (configuration not stated) | -1.633%
83 | Clc1cnccc1N1CCC(OC2CCOCC2)CC1 | -17.26%
84 | NC(=O)NCCC(=O)NCc1cccnc1N1CCc2ccccc2C1 | 5.248%
85 | COc1ccc(Cl)cc1NCC(=O)NCc1cccnc1OC | 108%
86 | Cc1nc2c(c(N3CCN(Cc4ccco4)CC3)n1)CCNCC2 | 3.397%
87 | Cc1nn(C)c(C)c1C1CCCN1Cc1nc2ccccc2o1 (configuration not stated) | 33.14%
88 | O=C(Nc1ccccc1)c1ccc(NCc2ccccc2CO)nn1 | -18.51%

Row | SMILES | Percent Effect
89 | CCc1noc(CN(C)C(=O)c2ccnc(OC3CCC3)c2)n1 | -5.488%
90 | CN(Cc1ccc([S+](C)[O-])cc1)c1ccc(Cl)cn1 (configuration not stated) | -11.61%
91 | CC(CNC(=O)N1CCSCC1)Cc1cccs1 (configuration not stated) | 19.49%
92 | O=C(Nc1cc(-c2ccccc2)on1)N1CC[C@H](O)C1 | -19.05%
93 | CN(CCn1cccn1)S(=O)(=O)c1cccc(F)c1C#N | -19.52%
94 | CCN(CC(O)c1ccc(C)cc1)C(=O)NC(C)C (configuration not stated) | 91.44%
95 | Cc1cnc(N2CCC3(C2)CN(S(=O)(=O)C2CC2)C3)nc1 | -23.78%
96 | Cc1noc(C2CCCN(C(=O)c3cccc(Cl)c3)C2)n1 (configuration not stated) | -10.95%
97 | Cc1ccc(N2CCCN(C(=O)c3cccc4c3ccn4C)CC2)nn1 | -26.18%
98 | O=C(c1ccc(S(=O)(=O)NCC(F)F)cc1)N1CC[C@H]2CNC[C@H]21 | -11.61%
99 | NC(=O)CC1CCN(C(=O)c2cnc(-c3ccccc3F)s2)CC1 | 1.886%
100 | CN(Cc1ccsc1)Cc1nc(-c2cnccn2)no1 | -7.726%
101 | COc1c(CNC2CCc3cc(F)ccc32)c(C(C)C)nn1C (configuration not stated) | 97.63%
102 | CC(C)C1CN(C(=O)c2cccs2)CCS1 (configuration not stated) | -18.38%
103 | O=C(c1cn2ccsc2n1)N1CCOCC(O)(CN2CCCC2)C1 (configuration not stated) | 6.26%
104 | CCC(C(=O)N(C)C)N1CCC(c2nccn2Cc2cscn2)CC1 (configuration not stated) | -0.1258%
105 | Cc1nc(C)c(C(=O)N2Cc3ccccc3OCC2Cn2ccnc2)o1 (configuration not stated) | -31.31%
106 | Cc1ccc(S(=O)(=O)NCc2[nH]ncc2Br)cc1C | -4.089%
107 | COCCCn1ccnc1-c1cnc(OC)nc1 | -18.72%
